One assay deals with 7G8. Briefly: qHTS profiling for inhibitors of Plasmodium falciparum proliferation (AID 504749). Note: nearly all actives have a fitted effect of over 60% in size. Note: potency is the fitted concentration of half-maximal effect. As to conditions: P. falciparum in erythrocytes, SYBR Green DNA, 72 h; series mostly up to 28.7 µM. Summed up: (§1)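 Each compound contacts P. falciparum-infected red blood cells for 72 h at 37 C; lysis buffer (Tris, EDTA, saponin, Triton X, SYBR Green I) is added and fluorescence measured next morning; values normalized to controls.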
(In general: Quantitative high-throughput screening tests each substance at several concentrations.)

The subject of a further assay is ATS95. The description is as above. As to conditions: P. falciparum in erythrocytes, SYBR Green DNA, 72 h; series mostly up to 28.7 µM. Summed up:
as §1

In a further assay the test system is C2A. The assay is described as above. Conditions: P. falciparum in erythrocytes, SYBR Green DNA, 72 h; series mostly up to 28.7 µM. Summed up:
as §1

A further assay deals with CP191. The assay is described as above. Conditions: P. falciparum in erythrocytes, SYBR Green DNA, 72 h; series mostly up to 28.7 µM. Summed up:
as §1

In the next assay the test system is CP217. The description is as above. As to conditions: P. falciparum in erythrocytes, SYBR Green DNA, 72 h; series mostly up to 28.7 µM. Summed up: as §1
A further assay relates to CP250. The description is as above. Conditions: P. falciparum in erythrocytes, SYBR Green DNA, 72 h; series mostly up to 28.7 µM. A digest of the protocol:
as §1

In a further assay the test system is CP260. The assay is described as above. Conditions: P. falciparum in erythrocytes, SYBR Green DNA, 72 h; series mostly up to 28.7 µM. A digest of the protocol: as §1
The test system of a further assay is DFO2036. The assay is described as above. Conditions: P. falciparum in erythrocytes, SYBR Green DNA, 72 h; series mostly up to 28.7 µM. Summed up: as §1
The next assay concerns DIV14. The assay is described as above. As to conditions: P. falciparum in erythrocytes, SYBR Green DNA, 72 h; series mostly up to 28.7 µM. Summed up:
as §1

A further assay has as its system DIV17. Described as above. Conditions: P. falciparum in erythrocytes, SYBR Green DNA, 72 h; series mostly up to 28.7 µM. A digest of the protocol:
as §1

The next assay relates to DIV30. The description is as above. As to conditions: P. falciparum in erythrocytes, SYBR Green DNA, 72 h; series mostly up to 28.7 µM. Summed up: as §1
Another assay concerns P94_40. The description is as above. As to conditions: P. falciparum in erythrocytes, SYBR Green DNA, 72 h; series mostly up to 28.7 µM. Summed up: as §1
Another assay has as its system PC26. The description is as above. As to conditions: P. falciparum in erythrocytes, SYBR Green DNA, 72 h; series mostly up to 28.7 µM. Summed up: as §1
The test system of a further assay is SC27B. Described as above. As to conditions: P. falciparum in erythrocytes, SYBR Green DNA, 72 h; series mostly up to 28.7 µM. A digest of the protocol: as §1
The subject of another assay is TAB113. The assay is described as above. As to conditions: P. falciparum in erythrocytes, SYBR Green DNA, 72 h; series mostly up to 28.7 µM. A digest of the protocol: as §1
The test system of another assay is TAB165. Described as above. As to conditions: P. falciparum in erythrocytes, SYBR Green DNA, 72 h; series mostly up to 28.7 µM. A digest of the protocol:
as §1

The next assay has as its system 3D7. The assay is described as above. Conditions: P. falciparum in erythrocytes, SYBR Green DNA, 72 h; series mostly up to 28.7 µM. A digest of the protocol:
as §1

For a further assay, the system named is CP335. The description is as above. Conditions: P. falciparum in erythrocytes, SYBR Green DNA, 72 h; series mostly up to 28.7 µM. A digest of the protocol: as §1
Another assay concerns PAD. Described as above. As to conditions: P. falciparum in erythrocytes, SYBR Green DNA, 72 h; series mostly up to 28.7 µM. Summed up: as §1
The nature of assay [1]: S16 Schwann cell PMP22 intronic element firefly luciferase assay (AID 624032). Note: nearly all actives have a fitted effect of over 30% in size. Summed up: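 Rat S16 Schwann cells stably carrying firefly luciferase driven by a PMP22 intronic element, in 10% FBS, treated 24 h at 37 C. ONE-Glo luminescence normalized to PTC124 control and DMSO (0%); curves classed by r2, magnitude and activity.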

Potency data for eight compounds are collected here from PubChem BioAssay (NCATS).

Results filed as inconclusive are left out. The source made the active and inactive calls. Calls come from the whole dose curve; as a rule, active = well fitted curve in the direction sought with a large enough effect; inconclusive = small, poorly fitted or top-dose-only effect, or another doubt; inactive = no such curve, though single readings can be large; an effect the other way counts as inactive or inconclusive.

Take `C[C@]12CC[C@@H]3c4ccc(O)cc4CC[C@H]3[C@@H]1CCC2OC(=O)CCC1CCCC1` (stereo not given in full): in the assay on 7G8, the Potency is 10 µM (active). For the same compound, the Potency result in the assay with ATS95, in the assay with C2A, with CP191, in the assay with CP217, in the assay with CP250 and in the assay with CP260 was “inactive” throughout. Also, the Potency entry with DFO2036, with DIV14, in the assay on DIV17, with DIV30, in the assay on P94_40 and in the assay with PC26 was “inactive” each time. Also, the Potency entry with SC27B, with TAB113 and in the assay with TAB165 was “inactive” each time.

In the case of `CC1=C(C/C=C(\C)CCCC(C)CCCC(C)CCCC(C)C)C(=O)c2ccccc2C1=O` (stereo not given), the Potency with 3D7 is 8.91 µM (active); with 7G8, 8.91 µM (active); in the assay with CP335 it was 12 µM (active); in the assay with P94_40 it was 4.47 µM (active); in the assay on PAD it was 7.94 µM (active); in the assay on TAB113 it was 8.91 µM (active). The Potency result with C2A, in the assay with CP217, in the assay with CP250, in the assay with DFO2036, in the assay on DIV17 and in the assay with DIV30 was “inactive” in each case. Besides, the Potency result in the assay on PC26 is “inactive”.

In the case of `Cc1c(C)c2c(c(C)c1O)CCC(C)(CCCC(C)CCCC(C)CCCC(C)C)O2` (stereo not given), the Potency result (in assay [1]; with 3D7; in the assay with ATS95; in the assay with C2A; in the assay with CP191; in the assay on CP217) was “inactive” in each case. The Potency entry with CP250, with CP260, in the assay with CP335, in the assay with DFO2036, with DIV14 and in the assay with DIV17 was “inactive” each time. Also, the Potency entry in the assay with DIV30, in the assay on P94_40, with PAD, in the assay on PC26, in the assay with SC27B and in the assay with TAB113 was “inactive” in each case. Further, the Potency entry with TAB165 is “inactive”.

As for `CC(C)(C)NC[C@H](O)CSc1nc(-c2ccc(C(N)=O)s2)cs1`, the Potency entry (in assay [1]; with 3D7; in the assay with ATS95; in the assay on C2A; in the assay on CP191; with CP217) was “inactive” throughout. The Potency result in the assay on CP250, in the assay with CP335, with DFO2036, with DIV30, in the assay with P94_40 and in the assay on PAD was “inactive” throughout. Besides, the Potency entry with PC26, in the assay on SC27B and in the assay on TAB165 was “inactive” each time.

For `CC1CN(c2c(F)c(N)c3c(=O)c(C(=O)O)cn(C4CC4)c3c2F)CC(C)N1` (stereo not given), the Potency result (in [1]; in the assay with 3D7; in the assay with ATS95; in the assay on C2A; in the assay with CP191; in the assay with CP217) was “inactive” each time. Also, the Potency result in the assay on CP250, in the assay on DFO2036, in the assay with DIV14, in the assay on DIV17, with DIV30 and in the assay with P94_40 was “inactive” throughout. In addition, the Potency entry with PAD, in the assay with PC26, with SC27B, in the assay on TAB113 and in the assay with TAB165 was “inactive” throughout.

As to `CC1=C(c2ccc(NN=C(C#N)C#N)cc2)NNC(=O)C1`, the Potency entry (in [1]; in the assay on 3D7; in the assay on ATS95; with C2A; with CP191; in the assay on CP217) was “inactive” in each case. Moreover, the Potency result with CP250, in the assay with CP335, with DFO2036, in the assay on DIV14, in the assay on DIV30 and in the assay with P94_40 was “inactive” in each case. The Potency entry in the assay with PAD, with PC26, with SC27B and with TAB165 was “inactive” in each case.

In the case of `COC(=O)C1C2CC3c4[nH]c5cc(OC)ccc5c4CCN3CC2CC(OC)C1OC` (stereo not given), the Potency result (in [1]; with 3D7; with ATS95; in the assay on C2A; in the assay on CP191; with CP217) was “inactive” throughout. Moreover, the Potency entry with CP250, in the assay with CP260, in the assay on CP335, in the assay on DFO2036, with P94_40 and in the assay with PAD was “inactive” in each case. Further, the Potency entry in the assay with PC26, in the assay on SC27B, in the assay on TAB113 and in the assay on TAB165 was “inactive” in each case.

For the compound `O=C(O)C[CH2][Ge](=[O])[O][Ge](=[O])[CH2]CC(=O)O`, the Potency result (in assay [1]; with 7G8; in the assay on ATS95; in the assay on C2A; with CP191; in the assay with CP217) was “inactive” each time. The Potency result in the assay on CP250, in the assay with CP260, in the assay on CP335, in the assay with DIV14, in the assay on DIV17 and in the assay with DIV30 was “inactive” in each case. Also, the Potency entry in the assay with P94_40, in the assay with PAD, in the assay with PC26, with SC27B, in the assay on TAB113 and in the assay with TAB165 was “inactive” in each case.
